WRN inhibitor: qHTS for Inhibitors of WRN Helicase | Bifunctional 3'-5' exonuclease/ATP-dependent helicase WRN (Homo sapiens), Q14191 | WRN helicase unwinding, fluorescent forked duplex, kinetic | Potency, µM (highest dose often 114 µM), for the others: at the top dose activity change, negative = inhibition, most hits filed as inhibitors | 360,000 tested, 0.46% active; note: % is set by controls: 0 for no effect and ±100 for the full control effect; nearly all actives have a fitted effect of over 55% in size
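Enzyme (20 nM final) and test compound sit together 15 min at room temperature before substrate addition. Substrate is a single-forked duplex oligonucleotide (100 nM) labelled with fluorophore and quencher, with 2 mM ATP; helicase unwinding raises red fluorescence, read kinetically.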
FEN1 inhibitor: qHTS Assay for the Inhibitors of Human Flap endonuclease 1 (FEN1); P39748; Recombinant FEN1 flap cleavage, fluorescence, 15 min; Potency, µM (doses to about 114 µM), inactives show top-dose activity change, negative = inhibition, actives largely listed as inhibitors; 390,000 tested, 0.35% active; note: % is set by controls: 0 for no effect and ±100 for the full control effect; nearly all actives have a fitted effect of over 65% in size
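Enzyme 10 nM, 15 min RT preincubation with compound; start with substrate 50 nM final; reads at 0 and 15 min; qHTS titration, four-parameter Hill fit.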
POLK inh: qHTS for Inhibitors of Polymerase Kappa; Potency, µM (highest dose often 107 µM), for inactives: at the highest dose activity, negative = inhibition, actives largely listed as inhibitors; 400,000 tested, 0.53% active; purified Pol kappa, fluorescent DNA synthesis assay, 10 min; note: % is set by controls: 0 for no effect and ±100 for the full control effect
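Here, compound and 10 nM enzyme are combined for 15 min at room temperature; adding 50 nM substrate (final) starts DNA synthesis, tracked by fluorescence at 0 and 10 min against buffer-only wells.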
Pol iota inh: qHTS for Inhibitors of Polymerase Iota. Pol iota fluorescent replication assay, 10 min. DNA polymerase iota (Homo sapiens), Q9UNA4. Potency, µM (highest dose often 115 µM), without a hit: top-dose activity, negative = inhibition, most hits filed as inhibitors. 390,000 tested, 1% active
Target sequence (Q9UNA4 whole entry, looked up): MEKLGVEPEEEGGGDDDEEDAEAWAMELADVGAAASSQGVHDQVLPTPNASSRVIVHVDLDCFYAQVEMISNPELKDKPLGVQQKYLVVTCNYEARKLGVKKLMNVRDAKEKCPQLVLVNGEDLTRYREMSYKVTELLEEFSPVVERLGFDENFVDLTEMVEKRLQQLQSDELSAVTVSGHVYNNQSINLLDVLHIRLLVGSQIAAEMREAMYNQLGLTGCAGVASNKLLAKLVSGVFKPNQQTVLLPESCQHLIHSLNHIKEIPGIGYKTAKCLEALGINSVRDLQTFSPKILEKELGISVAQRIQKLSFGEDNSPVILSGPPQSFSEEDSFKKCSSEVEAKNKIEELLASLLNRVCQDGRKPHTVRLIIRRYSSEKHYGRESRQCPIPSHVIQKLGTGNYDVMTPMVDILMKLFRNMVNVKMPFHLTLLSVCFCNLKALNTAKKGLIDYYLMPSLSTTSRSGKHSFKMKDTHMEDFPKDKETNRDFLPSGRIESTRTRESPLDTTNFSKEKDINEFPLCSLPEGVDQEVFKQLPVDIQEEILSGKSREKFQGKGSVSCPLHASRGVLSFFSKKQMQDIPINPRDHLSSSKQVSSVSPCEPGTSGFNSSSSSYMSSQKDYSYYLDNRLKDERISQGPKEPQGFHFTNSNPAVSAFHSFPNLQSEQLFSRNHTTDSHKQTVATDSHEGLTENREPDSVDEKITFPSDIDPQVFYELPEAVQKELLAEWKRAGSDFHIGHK
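Fluorescent replication assay read twice, at 0 min and 10 min after adding 50 nM (final) substrate. Enzyme (10 nM) and compounds were first incubated 15 min at room temperature; enzyme-free buffer wells were negative controls.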
POLB inh: qHTS Assay for Inhibitors of DNA Polymerase Beta. P06746. Pol beta primer extension/strand displacement, fluorescence kinetic. Potency, µM (series often up to 114 µM), without a hit: top-dose activity change, negative = inhibition, actives largely listed as inhibitors. 340,000 tested, 1.3% active. AID 485314, 2010; note: % is set by controls: 0 for no effect and ±100 for the full control effect
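Human Pol beta at 10 nM; strand-displacement substrate 50 nM final. Compound exposure 15 min at room temperature before start, reaction 10 min at room temperature.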
Pol eta inh: qHTS for Inhibitors of Polymerase Eta. 390,000 tested, 1.2% active. DNA polymerase eta (Homo sapiens), Q9Y253. recombinant Pol eta, fluorescent DNA replication assay. AID 588591, 2011. Potency, µM (series often up to 114 µM), for the others: at the top dose activity change, negative = inhibition, usual class: inhibitors; note: % is set by controls: 0 for no effect and ±100 for the full control effect
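Pol eta at 10 nM preincubated with compounds 15 min at room temperature; reaction started with fluorescent substrate (50 nM final) and read kinetically at 0 and 10 min.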
* hit, by the source's call; ? = inconclusive; nt = no result given; ! = a repeat was not active; [ ] = remark or other dose. Shown are actives, neighbours in structure and some others; about 2.4% of the full set was active somewhere. Calls come from the whole dose curve; as a rule, active = well fitted curve in the direction sought with a large enough effect; inconclusive = small, poorly fitted or top-dose-only effect, or another doubt; inactive = no such curve, though single readings can be large; an effect the other way counts as inactive or inconclusive. Potency is the fitted concentration of half-maximal effect.

SMILES	WRN inhibitor	FEN1 inhibitor	POLK inh	Pol iota inh	POLB inh	Pol eta inh
CCn1cc2nc(SCC(=O)Nc3ccccc3C(F)(F)F)n(Cc3ccc(C)cc3)c(=O)c2n1	nt	?	?	45µM*	10µM*	-20%
Cc1noc(C)c1-c1nccc(N(C)Cc2ccco2)n1	nt	nt	-4%[60.1 µM]	nt	nt	nt
N#CC1=C2SCN(Cc3ccccc3)CN2C(=O)CC1c1ccc2c(c1)OCO2 (stereo not given)	-35%	8%	-5%	-6%	45µM*	-3%
CCOC(=O)c1c(C)[nH]c(C)c1S(=O)(=O)N(C)CC(=O)NCc1ccc(Cl)cc1	nt	1%	-6%[60.1 µM]	20%	1%	-15%
Cc1cc(C(=O)COC(=O)c2ccc(O)cc2)c(C)n1CC1CCCO1 (stereo not given)	3%[11.6 µM]	-5%	?	89µM*	29%	-24%
O=C(CSc1nc(-c2ccco2)nc2cc(=O)[nH]n12)Nc1ccc(F)cc1	nt	16%	-17%	?	40µM*	2%
Nc1nc(N)nc(-c2cc(Cl)ccc2Cl)n1	1%[11.6 µM]	1%	14%[60.1 µM]	79µM*	nt	-2%
Cc1ccccc1-c1nc(-c2ccccn2)no1	8%	18%	-5%	-8%	-1%	-10%
CC(=O)c1c(C)[nH]c(C(=O)OCC(=O)c2c[nH]c3ccccc23)c1C	8%	-18%	-6%	79µM*	nt	1%
N#CC1=C(N)OC2=C(CCC/C2=C/c2ccoc2)C1c1ccoc1 (stereo not given)	nt	nt	nt	nt	14µM*	nt
O=C(O)c1c2c(nc3ccc(Cl)cc13)CCC2	-3%[11.6 µM]	-11%	-25%	20%	16µM*	?
Cc1nnc(N/N=C\c2ccc(-c3cccc(C(=O)O)c3)o2)n1N	-28%	-13%	?	2.5µM*	?	?
O=C(N/N=C/c1cc(O)ccc1Br)c1cccnc1	-13%	-7%	-17%	-1%	-11%	-1%
CC1CC=CC2C1C(=O)N(Cc1ccccc1)C2c1ccc(Br)cc1F (stereo not given)	nt	-7%	-6%	-6%	nt	nt
N#Cc1c(NC(=O)CSc2nnc(-c3ccco3)n2-c2ccccc2)sc2c1CCC2	-30%[57.1 µM]	-3%	?	?	25µM*	?
CCC(=O)Oc1ccc2c(c1)O/C(=C\c1ccco1)C2=O	-24%	-26%	?	?	?	?
COc1ccc(NC(=O)NNC(=O)COc2ccc([N+](=O)[O-])c(C)c2)cc1OC	-17%	2%	-4%	34%	50µM*	-16%
O=C(c1ccncc1)N1CCC2(CC1)CCN(c1ccccn1)CC2	nt	nt	-3%[60.1 µM]	nt	nt	nt
Cc1cc(Cl)n2c(nc3ccccc32)c1C#N	?	-22%	-4%	22µM*	89µM*	40µM*
COc1ccc2c(c1)oc(=O)c1c3ccccc3[nH]c21	-1%	-13%	-26%	-26%	22µM*	-12%
Cc1c(Cl)cccc1NC(=O)CSc1ncccc1C(=O)Oc1ccccc1Cl	nt	-13%	-12%[60.1 µM]	-7%	38%	-8%
CCCC(O)c1nc2ccccc2n1CCCOc1ccc(Cl)cc1 (stereo not given)	nt	2%	5%	52%	7%	-18%
CC(C)CCNC(=O)CN(Cc1ccco1)C(=O)c1snc(C(N)=O)c1N	-12%	-4%	-1%	63%	37%	8%
Cc1cccc(CC2S/C(=N/N=C/c3ccco3)N(c3ccccc3)C2=O)c1 (stereo not given)	-8%	-1%	-10%	-4%	35µM*	-9%
N#Cc1ccc(N=c2ssnc2Cl)cc1	40µM*!	?	-2%	?	17%	-9%
SMILES	WRN inhibitor	FEN1 inhibitor	POLK inh	Pol iota inh	POLB inh	Pol eta inh
CC1CCCN(C(=O)c2ccc(CSc3nc4ccncc4n3Cc3ccccc3)cc2)C1 (stereo not given)	nt	2%	-10%	-2%	2%	-6%
O=C(N/N=C/c1cc(Br)c(O)c(Br)c1O)c1cccnc1	-17%	-19%	-1%	7%	40µM*	40µM*
CC1=NN(c2ccccc2)C(=O)/C1=C\c1c(C)[nH]n(-c2ccccc2)c1=O	-16%	-6%	-7%	6%	4%	-11%
Fc1ccc(N=c2ssnc2Cl)c(F)c1	32µM*	?	-4%	?	-4%	-17%
COc1cc2c(cc1OC)C1O[C@](CCCCN3C(=O)c4ccccc4C3=O)(C2)Oc2cc(C)n(Cc3ccccc3)c(=O)c21	nt	nt	nt	nt	45%[22.9 µM]	nt
O=C1NC(=S)S/C1=C\c1ccc(SCc2ccco2)o1	8.9µM*	?	1.8µM*	?	2.2µM*	1.6µM*
COc1cccc(CNC(=O)C2=C(C)C(=O)OC23CCN(C(C)=O)CC3)c1OC	nt	0%	5%	43%	28%	8%
c1ccc2c(NC3CC3)nc(-c3ccoc3)nc2c1	nt	nt	-4%[60.1 µM]	nt	nt	nt
Cc1noc(-c2ccc(CSCCC(=O)O)cc2)c1NC(=O)OC(C)c1ccccc1Cl (stereo not given)	nt	nt	-3%[60.1 µM]	nt	nt	nt
CCOc1ccc(NS(=O)(=O)c2c(C)nc3sc(C)c(C)n3c2=O)cc1	nt	-3%	-17%	-17%	-2%	-19%
O=C(Nc1nnc(SCc2ccc(F)cc2)s1)C1Cc2ccccc2CN1C(=O)c1ccco1 (stereo not given)	?	-12%	?	?	-34%	22µM*
O=C(N/N=C/c1c(O)ccc2ccccc12)c1cccnc1	0%	11%	-9%	8%	-5%	-17%
O=C(OCc1cc(=O)n2c(n1)sc1ccccc12)c1ccc(O)cc1	-5%	-11%	-10%	-5%	10µM*	?
CCC(C(=O)NC1CCCC1)N(C(=O)c1snc(C(N)=O)c1N)c1ccc(OC)c(OC)c1 (stereo not given)	-6%	-3%	0%	67%	-24%	-4%
O=C(N/N=C/c1ccoc1)c1cc(Br)ccc1O	-24%	-5%	?	89µM*	20µM*	?
N#Cc1c(-c2ccco2)nc(SCC(=O)Nc2cccc(Cl)c2)[nH]c1=O	?	-4%	-16%	?	56µM*	?
O=S(=O)(/N=S1/CC=CCN1S(=O)(=O)c1ccccc1)c1ccccc1 (stereo not given)	45µM*	?	-16%	-1%	11%	-5%
